# Results taken from PubChem BioAssay (NCI).
# Where “and” joins values, the source holds several entries; their conditions need not be identical. Identical values can stand only once. The panel holds about 79,000 compounds, 15% with a hit somewhere; the sample as a whole holds those more often. A structure can be active in one record and inactive in another. Calls of active or inactive are those of the source. Cut-off read from the data, not from the text of the source: active = growth inhibition above about 70%; inactive = the rest.
# Tests used:
# [1] = NCI Yeast Anticancer Drug Screen. Data for the rad52 strain (AID 147);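 note: 0% = growth of vehicle-treated control cultures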; details: S. cerevisiae rad52 mutant growth inhibition, stronger effect = higher value
# Outline: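 Yeast strain carrying a DNA damage repair alteration was exposed to test compounds. Growth inhibition was measured relative to vehicle-treated controls.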
# [2] = NCI Yeast Anticancer Drug Screen. Data for the wt1 strain (AID 149);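 note: 0% = growth of vehicle-treated wt1 cultures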; details: S. cerevisiae wt1 strain (SPY 50644) growth inhibition, stronger effect = higher value
# Outline: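 Readout: yeast growth inhibition, normalised to vehicle controls, in the wt1 strain exposed to test compounds.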
# [3] = NCI Yeast Anticancer Drug Screen. Data for the rad50EPP+ strain (AID 151);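 note: 0% = growth of vehicle-treated control cultures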; details: S. cerevisiae rad50 mutant strain, stronger effect = higher value
# Outline: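 Yeast strain carrying rad50 alteration (rad50EPP+) exposed to compounds; growth inhibition measured relative to vehicle-treated controls.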
# [4] = NCI Yeast Anticancer Drug Screen. Data for the rad50 strain (AID 155);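 note: 0% = growth of vehicle-only cultures of the same strain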; details: S. cerevisiae rad50 strain growth inhibition, stronger effect = higher value
# Outline: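 Compounds were tested on a yeast strain with an engineered DNA damage repair alteration; the reported value is growth inhibition normalised to vehicle treatment.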
# [5] = NCI Yeast Anticancer Drug Screen. Data for the mec2-1 strain (AID 157); details: S. cerevisiae mec2-1 strain, stronger effect = higher value
# Outline: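 mec2-1 yeast strain, carrying an alteration in DNA damage repair or cell cycle control, was exposed to compounds; growth inhibition was measured relative to vehicle-treated controls.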
# [6] = NCI Yeast Anticancer Drug Screen. Data for the rad14 strain (AID 159);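 note: 0% = growth of vehicle-treated control cultures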; details: S. cerevisiae rad14 strain growth inhibition, stronger effect = higher value
# Outline: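 Compound-treated yeast with a defined DNA-repair lesion; growth inhibition normalised to vehicle-treated cultures.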
# [7] = NCI Yeast Anticancer Drug Screen. Data for the sgs1 mgt1 strain (AID 161);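 note: 0% = growth of cultures given vehicle only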; details: S. cerevisiae sgs1 mgt1 strain, stronger effect = higher value
# Outline: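 Growth of a repair-deficient yeast mutant was monitored after compound treatment and expressed as inhibition relative to vehicle-treated cultures.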
# [8] = NCI Yeast Anticancer Drug Screen. Data for the CLN2oe strain (AID 163);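 note: 0% = growth of vehicle-only control cultures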; details: S. cerevisiae CLN2oe strain, stronger effect = higher value
# Outline: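 Yeast cells carrying a defined cell-cycle control alteration were exposed to test compounds. Growth inhibition was scored against vehicle-treated control cultures.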
# [9] = NCI Yeast Anticancer Drug Screen. Data for the cln2 rad14 strain (AID 165);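 note: 0% = growth equal to vehicle treated cultures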; details: S. cerevisiae cln2 rad14 strain, stronger effect = higher value
# Outline: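 Yeast carrying cln2 and rad14 alterations (cell cycle control and DNA damage repair) were exposed to compounds. Growth inhibition was measured against vehicle-treated controls.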
# [10] = NCI Yeast Anticancer Drug Screen. Data for the bub3 strain (AID 167); details: S. cerevisiae bub3 mutant strain, stronger effect = higher value
# Outline: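 Growth of a checkpoint-deficient yeast mutant is measured after compound exposure. Values represent inhibition relative to vehicle.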
# [11] = NCI Yeast Anticancer Drug Screen. Data for the wt2 strain (AID 169);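 note: 0% = growth of vehicle-treated yeast cultures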; details: S. cerevisiae wt2 strain growth inhibition, stronger effect = higher value
# Outline: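 Yeast cells were exposed to test compounds, and growth inhibition was measured relative to vehicle-treated controls.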
# [12] = NCI Yeast Anticancer Drug Screen. Data for the mlh1 strain (AID 171);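 note: 0% = growth of vehicle-treated control cultures of the same strain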; details: S. cerevisiae mlh1 strain growth inhibition, stronger effect = higher value
# Outline: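 Yeast carrying a defined genetic alteration in DNA damage repair or cell cycle control were exposed to test compounds. Growth inhibition was measured relative to vehicle-treated controls.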
# [13] = NCI Yeast Anticancer Drug Screen. Data for the mlh1 rad18 strain (AID 175); details: S. cerevisiae mlh1 rad18 strain growth inhibition, stronger effect = higher value
# Outline: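 Growth inhibition of the yeast strain was measured after compound exposure and expressed relative to vehicle-treated controls. The strain carries defined defects in DNA damage repair.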
# [14] = NCI Yeast Anticancer Drug Screen. Data for the rad18 strain (AID 177); details: S. cerevisiae rad18 mutant growth inhibition, stronger effect = higher value
# Outline: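 Yeast carrying a defined DNA damage repair alteration were exposed to compounds. Growth inhibition was expressed relative to vehicle-treated controls.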
# [15] = NCI Yeast Anticancer Drug Screen. Data for the sgs1 strain (AID 173);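 note: 0% = growth of vehicle-only control cultures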; details: S. cerevisiae sgs1 mutant, stronger effect = higher value
# Outline: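 Yeast mutant strains carrying defined defects in DNA damage repair or cell cycle control were exposed to test compounds. Growth inhibition was scored against vehicle-treated controls.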
# [16] = at 5.0 µM (retest, dose inferred, filed as 0.5)
# [17] = at 50.0 µM (retest, dose inferred, filed as 5.0)
compound,measurement,setting,value
Nc1ccc(CCl)cc1Cc1c(O)ccc2ccccc12,growth inhibition,[1]; at 1.2 µM,0% (inactive)
same,growth inhibition,[1]; at 3.7 µM,3% (inactive)
same,growth inhibition,[1]; at 11.0 µM,9% (inactive)
same,growth inhibition,[1]; at 33.0 µM,19% (inactive)
same,growth inhibition,[1]; at 100.0 µM,36% (inactive)
same,growth inhibition,[2]; at 1.2 µM,-1% (inactive)
same,growth inhibition,[2]; at 3.7 µM,6% (inactive)
same,growth inhibition,[2]; at 11.0 µM,12% (inactive)
same,growth inhibition,[2]; at 33.0 µM,19% (inactive)
same,growth inhibition,[2]; at 100.0 µM,30% (inactive)
same,growth inhibition,[3]; at 1.2 µM,8% (inactive)
same,growth inhibition,[3]; at 3.7 µM,15% (inactive)
same,growth inhibition,[3]; at 11.0 µM,40% (inactive)
same,growth inhibition,[3]; at 33.0 µM,61% (inactive)
same,growth inhibition,[3]; at 100.0 µM,74% (active)
same,growth inhibition,[4]; at 1.2 µM,1% (inactive)
same,growth inhibition,[4]; at 3.7 µM,4% (inactive)
same,growth inhibition,[4]; [16],6% (inactive)
same,growth inhibition,[4]; at 11.0 µM,8% (inactive)
same,growth inhibition,[4]; at 33.0 µM,13% (inactive)
same,growth inhibition,[4]; [17],41% (inactive)
same,growth inhibition,[4]; at 50.0 µM,51.4% (inactive)
same,growth inhibition,[4]; at 100.0 µM,27% (inactive)
same,growth inhibition,[5]; at 1.2 µM,1% (inactive)
same,growth inhibition,[5]; at 3.7 µM,0% (inactive)
same,growth inhibition,[5]; [16],-6% (inactive)
same,growth inhibition,[5]; at 11.0 µM,6% (inactive)
same,growth inhibition,[5]; at 33.0 µM,13% (inactive)
same,growth inhibition,[5]; [17],84% (active)
same,growth inhibition,[5]; at 50.0 µM,37.2% (inactive)
same,growth inhibition,[5]; at 100.0 µM,33% (inactive)
same,growth inhibition,[6]; at 1.2 µM,1% (inactive)
same,growth inhibition,[6]; at 3.7 µM,3% (inactive)
same,growth inhibition,[6]; at 11.0 µM,8% (inactive)
same,growth inhibition,[6]; at 33.0 µM,16% (inactive)
same,growth inhibition,[6]; at 100.0 µM,29% (inactive)
same,growth inhibition,[7]; [16],2% (inactive)
same,growth inhibition,[7]; [17],64% (inactive)
same,growth inhibition,[7]; at 50.0 µM,70.3% (active)
same,growth inhibition,[8]; at 1.2 µM,-3% (inactive)
same,growth inhibition,[8]; at 3.7 µM,-7% (inactive)
same,growth inhibition,[8]; at 11.0 µM,3% (inactive)
same,growth inhibition,[8]; at 33.0 µM,-1% (inactive)
same,growth inhibition,[8]; at 100.0 µM,34% (inactive)
same,growth inhibition,[9]; [16],6% (inactive)
same,growth inhibition,[9]; [17],61% (inactive)
same,growth inhibition,[9]; at 50.0 µM,29.3% (inactive)
same,growth inhibition,[10]; at 1.2 µM,-4% (inactive)
same,growth inhibition,[10]; at 3.7 µM,-2% (inactive)
same,growth inhibition,[10]; [16],3% (inactive)
same,growth inhibition,[10]; at 11.0 µM,0% (inactive)
same,growth inhibition,[10]; at 33.0 µM,1% (inactive)
same,growth inhibition,[10]; [17],43% (inactive)
same,growth inhibition,[10]; at 50.0 µM,55% (inactive)
same,growth inhibition,[10]; at 100.0 µM,27% (inactive)
same,growth inhibition,[11]; at 1.2 µM,1% (inactive)
same,growth inhibition,[11]; at 3.7 µM,6% (inactive)
same,growth inhibition,[11]; at 11.0 µM,16% (inactive)
same,growth inhibition,[11]; at 33.0 µM,23% (inactive)
same,growth inhibition,[11]; at 100.0 µM,32% (inactive)
same,growth inhibition,[12]; at 1.2 µM,1% (inactive)
same,growth inhibition,[12]; at 3.7 µM,2% (inactive)
same,growth inhibition,[12]; at 11.0 µM,5% (inactive)
same,growth inhibition,[12]; at 33.0 µM,8% (inactive)
same,growth inhibition,[12]; at 100.0 µM,31% (inactive)
same,growth inhibition,[13]; [16],0% (inactive)
same,growth inhibition,[13]; [17],61% (inactive)
same,growth inhibition,[13]; at 50.0 µM,66.7% (inactive)
same,growth inhibition,[14]; at 1.2 µM,1% (inactive)
same,growth inhibition,[14]; at 3.7 µM,1% (inactive)
same,growth inhibition,[14]; at 11.0 µM,7% (inactive)
same,growth inhibition,[14]; at 33.0 µM,16% (inactive)
same,growth inhibition,[14]; at 100.0 µM,33% (inactive)
CN(C)c1ccc(/C=C/c2ccnc3ccccc23)cc1N,growth inhibition,[1]; at 1.2 µM,-6% (inactive)
same,growth inhibition,[1]; at 3.7 µM,-8% (inactive)
same,growth inhibition,[1]; at 11.0 µM,-10% (inactive)
same,growth inhibition,[1]; at 33.0 µM,-5% (inactive)
same,growth inhibition,[1]; at 100.0 µM,5% (inactive)
same,growth inhibition,[2]; at 1.2 µM,-2% (inactive)
same,growth inhibition,[2]; at 3.7 µM,-4% (inactive)
same,growth inhibition,[2]; at 11.0 µM,-9% (inactive)
same,growth inhibition,[2]; at 33.0 µM,-15% (inactive)
same,growth inhibition,[2]; at 100.0 µM,-7% (inactive)
same,growth inhibition,[3]; at 1.2 µM,-7% (inactive)
same,growth inhibition,[3]; at 3.7 µM,-4% (inactive)
same,growth inhibition,[3]; at 11.0 µM,5% (inactive)
same,growth inhibition,[3]; at 33.0 µM,29% (inactive)
same,growth inhibition,[3]; at 100.0 µM,56% (inactive)
same,growth inhibition,[4]; at 1.2 µM,-5% (inactive)
same,growth inhibition,[4]; at 3.7 µM,-10% (inactive)
same,growth inhibition,[4]; [16],-25% (inactive) and -10% (inactive)
same,growth inhibition,[4]; at 11.0 µM,-13% (inactive)
same,growth inhibition,[4]; at 33.0 µM,5% (inactive)
same,growth inhibition,[4]; [17],-13% (inactive) and 77% (active)
same,growth inhibition,[4]; at 50.0 µM,2.85% (inactive) and -9.8% (inactive)
same,growth inhibition,[4]; at 100.0 µM,17% (inactive)
same,growth inhibition,[5]; at 1.2 µM,-6% (inactive)
same,growth inhibition,[5]; at 3.7 µM,-6% (inactive)
same,growth inhibition,[5]; [16],-1% (inactive) and 4% (inactive)
same,growth inhibition,[5]; at 11.0 µM,-7% (inactive)
same,growth inhibition,[5]; at 33.0 µM,-4% (inactive)
same,growth inhibition,[5]; [17],-6% (inactive) and 94% (active)
same,growth inhibition,[5]; at 50.0 µM,32.1% (inactive) and -2.55% (inactive)
same,growth inhibition,[5]; at 100.0 µM,14% (inactive)
same,growth inhibition,[6]; at 1.2 µM,-7% (inactive)
same,growth inhibition,[6]; at 3.7 µM,-7% (inactive)
same,growth inhibition,[6]; at 11.0 µM,-8% (inactive)
same,growth inhibition,[6]; at 33.0 µM,3% (inactive)
same,growth inhibition,[6]; at 100.0 µM,17% (inactive)
same,growth inhibition,[7]; [16],-8% (inactive) and -6% (inactive)
same,growth inhibition,[7]; [17],43% (inactive) and 95% (active)
same,growth inhibition,[7]; at 50.0 µM,64.8% (inactive) and 1.25% (inactive)
same,growth inhibition,[8]; at 1.2 µM,-1% (inactive)
same,growth inhibition,[8]; at 3.7 µM,-5% (inactive)
same,growth inhibition,[8]; at 11.0 µM,-19% (inactive)
same,growth inhibition,[8]; at 33.0 µM,-16% (inactive)
same,growth inhibition,[8]; at 100.0 µM,-4% (inactive)
same,growth inhibition,[9]; [16],-6% (inactive) and -8% (inactive)
same,growth inhibition,[9]; [17],7% (inactive) and 40% (inactive)
same,growth inhibition,[9]; at 50.0 µM,-28.1% (inactive) and -22.4% (inactive)
same,growth inhibition,[10]; at 1.2 µM,-5% (inactive)
same,growth inhibition,[10]; at 3.7 µM,-5% (inactive)
same,growth inhibition,[10]; [16],3% (inactive) and -7% (inactive)
same,growth inhibition,[10]; at 11.0 µM,-8% (inactive)
same,growth inhibition,[10]; at 33.0 µM,-6% (inactive)
same,growth inhibition,[10]; [17],5% (inactive) and 89% (active)
same,growth inhibition,[10]; at 50.0 µM,81.6% (active) and -6.75% (inactive)
same,growth inhibition,[10]; at 100.0 µM,20% (inactive)
same,growth inhibition,[11]; at 1.2 µM,-5% (inactive)
same,growth inhibition,[11]; at 3.7 µM,-8% (inactive)
same,growth inhibition,[11]; at 11.0 µM,-10% (inactive)
same,growth inhibition,[11]; at 33.0 µM,6% (inactive)
same,growth inhibition,[11]; at 100.0 µM,52% (inactive)
same,growth inhibition,[12]; at 1.2 µM,-3% (inactive)
same,growth inhibition,[12]; at 3.7 µM,-3% (inactive)
same,growth inhibition,[12]; at 11.0 µM,-1% (inactive)
same,growth inhibition,[12]; at 33.0 µM,7% (inactive)
same,growth inhibition,[12]; at 100.0 µM,42% (inactive)
same,growth inhibition,[15]; at 1.2 µM,-3% (inactive)
same,growth inhibition,[15]; at 3.7 µM,-2% (inactive)
same,growth inhibition,[15]; at 11.0 µM,-3% (inactive)
same,growth inhibition,[15]; at 33.0 µM,20% (inactive)
same,growth inhibition,[15]; at 100.0 µM,64% (inactive)
same,growth inhibition,[14]; at 1.2 µM,-4% (inactive)
same,growth inhibition,[14]; at 3.7 µM,-3% (inactive)
same,growth inhibition,[14]; at 11.0 µM,-8% (inactive)
same,growth inhibition,[14]; at 33.0 µM,11% (inactive)
same,growth inhibition,[14]; at 100.0 µM,32% (inactive)
